Bioassay records: PubChem BioAssay, Sanford-Burnham Center for Chemical Genomics
An excerpt weighted towards active compounds, which were near 2.6% of everything screened.
PHOSPHO1 inh: inhibitors of human PHOSPHO1 phosphatase | Q8TCT1 | recombinant PHOSPHO1, absorbance phosphatase assay | inhibition, % at 13.3 µM | hit rate 1.1% among 290,000 | AID 1565; in the data active means inhibition above about 60%
APOBEC3A inh: inhibitors of human APOBEC3A DNA deaminase. P31941. recombinant A3A, FAM/TAMRA ssDNA deamination fluorescence. inhibition, % at 20 µM. hit rate 0.41% among 330,000. AID 493011;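 active means at least 40% inhibition at 20 µM here, with at most 30% in a related deaminase screen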
Target sequence (P31941 whole entry, looked up): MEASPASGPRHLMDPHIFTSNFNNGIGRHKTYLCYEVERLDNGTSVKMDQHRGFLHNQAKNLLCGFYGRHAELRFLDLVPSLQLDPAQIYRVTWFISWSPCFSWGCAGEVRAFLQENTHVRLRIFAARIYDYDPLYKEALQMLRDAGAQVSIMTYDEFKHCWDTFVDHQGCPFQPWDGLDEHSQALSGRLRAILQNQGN
eIF4H FP inh: inhibitors of RNA binding by human eIF4H; Q15056; hit rate 0.94% among 290,000; eIF4H fluorescence polarization binding assay; inhibition, % at 35 µM;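 further: calls also rest on retests at 20 µM and on dose response follow-up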
PABP polyA inh: blocks human PABP binding to poly(A) RNA; fluorescence polarization; hit rate 1% among 290,000; calls only at 35 µM; P11940;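 further: calls also rest on retests at 20 µM and on dose response follow-up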
MLLE-PAM2 inh: blocks PAM2 peptide binding to the PABP1 MLLE domain. inhibition, % at 20 µM. P11940. hit rate 0.36% among 360,000. GST-MLLE / FITC-PAM2 fluorescence polarization; in the data active means inhibition above about 35%, passing the limit was not always enough
APOBEC3G inh: inhibitors of human APOBEC3G DNA deaminase. hit rate 0.28% among 330,000. Q9HC16. inhibition, % at 20 µM. recombinant A3G, ssDNA deamination FAM/TAMRA fluorescence;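 active means inhibition of at least 40% at 20 µM, with no more than 30% in the related APOBEC3A deaminase screen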
Each line names hits and unclear results; the compound was inactive in the other large screens. Unless noted, how the calls were made is not given here.

Clc1ccc2oc(-c3ccccn3)nc2c1	eIF4H FP inh 16, PABP polyA inh active
O=S(=O)(Nc1ccc(S(=O)(=O)N2CCCC2)cc1)c1ccccc1Br	none (no result: PHOSPHO1 inh, eIF4H FP inh, PABP polyA inh)
CCN1CCN(c2c(/C=C3\SC(=S)N(Cc4ccco4)C3=O)c(C)c(C#N)c(=O)n2C)CC1	eIF4H FP inh inconclusive, PABP polyA inh active
COc1ccc(CC(=O)NNC(=S)Nc2ccccc2)cc1Br	PHOSPHO1 inh 93
Cc1cccc(Cc2c(C)[nH]c(=O)c(C#N)c2C)c1	none
O=C(O)CSc1nnc(-c2ccc(Cl)cc2Cl)n1Cc1ccccc1	none
COCCN1C=C2C(=O)C(C)(OC(=O)CCC(=O)OC)C(=O)C(Br)=C2C=C1c1ccc(OC)cc1 (stereo not given)	none (no result: PHOSPHO1 inh, eIF4H FP inh, PABP polyA inh)
COc1ccc(CNc2nc(S(=O)(=O)c3ccccc3)c(Cl)s2)cc1OC	eIF4H FP inh 54, PABP polyA inh active
COc1ccc(CCNC(=O)CCS(=O)(=O)c2ccc3c(c2)oc(=O)n3C)cc1OC	none
COCCSc1ccccc1C(=O)N1CCc2ccccc2C1	PHOSPHO1 inh 60
CCOc1cc(/C=N/NC(=O)c2ccc(-c3csc(Nc4ccc(C)cc4)n3)cc2)ccc1OCC(=O)O	none (no result: APOBEC3A inh, APOBEC3G inh)
Oc1ccccc1-c1n[nH]c(=S)n1Cc1ccco1	PHOSPHO1 inh 94, APOBEC3G inh 41
Cc1cc(C(=O)CSc2nnc(N)s2)c(C)n1CCc1ccc(Cl)cc1	PHOSPHO1 inh 74
CCc1ccc(OS(=O)(=O)c2cn(C)c(=O)n(C)c2=O)cc1	MLLE-PAM2 inh 41
COC(=O)c1cc(S(=O)(=O)NCc2ccc3c(c2)OCO3)c[nH]1	none
CNCCCNC(=O)c1ccc(/C=N/O)nc1	none
O=C(NCc1ccccn1)c1ccc(N2CCCC2)c([N+](=O)[O-])c1	PHOSPHO1 inh 63
COc1ccc(OCCN2C(=O)c3cccc(N)c3C2=O)cc1	none
O=C(CSc1n[nH]c(-c2ccncc2)n1)NC1CCS(=O)(=O)C1 (stereo not given)	PHOSPHO1 inh 98
Clc1ccc(Cc2nn3c(Cn4nnc5ccccc54)nnc3s2)cc1	none
O=c1cc(-c2ccccc2)nc(SCc2ccc(F)cc2)[nH]1	eIF4H FP inh active
CN(C)CCCNc1ccc(-c2n[nH]c(=O)c3ccccc23)cc1[N+](=O)[O-]	none
Cc1cccnc1NC(=O)CCc1nnc2ccc(NCc3ccco3)nn12	none
CC1C/C(=C/c2ccncc2)C(=O)/C(=C/c2ccncc2)C1 (stereo not given)	none
Nc1ccc(O)cc1C(=O)OCC(=O)C12CC3CC(CC(C3)C1)C2	eIF4H FP inh 68, PABP polyA inh active
CCOC(=O)N1CCc2c(sc3c2C(=O)NC(c2ccccc2)N3)C1 (stereo not given)	PHOSPHO1 inh 66
O=C(OCC(=O)N1CCN(C(=O)c2ccco2)CC1)c1ccccc1NCCO	none (no result: PHOSPHO1 inh, eIF4H FP inh, PABP polyA inh)
O=C1/C(=C\c2ccc(O)c(O)c2)SC(=S)N1Cc1ccccc1	none
COc1ccc(CC(=O)O/N=C(\N)c2cccc([N+](=O)[O-])c2)cc1	eIF4H FP inh inconclusive, PABP polyA inh active
CCOc1cccc(-c2nnc3sc(-c4ccco4)nn23)c1	PHOSPHO1 inh 64.1
Cc1cc(OCC(=O)NCC2CCC(C(=O)O)CC2)c2c(C)c(C)c(=O)oc2c1 (stereo not given)	none
C/C(=N/NC(=O)c1nnn(-c2nonc2N)c1COc1ccccc1)c1ccccc1	none
CCCCNC(=O)c1sc(=S)n(-c2ccccc2OC)c1N	PHOSPHO1 inh 69, MLLE-PAM2 inh 45
Cc1ccc(/C=N/Nc2nncc(-c3ccccc3)n2)o1	none
CCC(C)(C)n1nnnc1C(c1cc2cc(C)ccc2[nH]c1=O)N1CCCc2ccccc21 (stereo not given)	PHOSPHO1 inh 75
CO/N=C\Cc1oc(=O)c(NC(=O)c2ccccc2)cc1C(=O)OC	eIF4H FP inh 81, PABP polyA inh active
O=C(N/C(=C\c1ccco1)C(=O)N1CCCC1CO)c1ccccc1 (stereo not given)	MLLE-PAM2 inh 34
O=C(COC(=O)C1CC2C=CC1C2)NCc1ccco1 (stereo not given)	eIF4H FP inh 93, PABP polyA inh active
COc1ccc(S(=O)(=O)N2CCN(C(=O)C3COc4ccccc4O3)CC2)cc1 (stereo not given)	none (no result: PHOSPHO1 inh, eIF4H FP inh, PABP polyA inh)
C[C@H](CO)N1C[C@H](C)[C@@H](CN(C)S(=O)(=O)c2cn(C)cn2)Oc2ncc(Br)cc2C1=O	none (no result: PHOSPHO1 inh, APOBEC3A inh, eIF4H FP inh, PABP polyA inh, APOBEC3G inh)
